Test results: ChEMBL document CHEMBL3988442, “University of Dundee, Small-Polar-MMV Screening Library” (2021)
Out of some 48,000 compounds screened, about 13,000 (27%) showed an effect of 50% or more. The list shows a part of the results.

tested on: Wolbachia pipientis; experiment: Anti-Wolbachia Cell-Based Screen; format: functional; parameters: scale not given: in the data most compounds retested in dose-response had high values; details: 5 µM

Compound | Percent Effect [%]
CCN1CCN(C(=O)NCc2cccc(-c3cnn(C)c3)c2)CC1 | -0.06636
O=C(c1ccncc1)N1CCC2(COc3ncccc3S(=O)(=O)N2)C1 (configuration not stated) | 101.3
Cc1cnn(CCNCC(O)COc2ccc(Cl)cc2)c1 (configuration not stated) | -10.6
CN(c1ccncn1)C1CC2(CCN(C(=O)Cc3cccs3)C2)C1 (configuration not stated) | 98.18
CSc1ccc(-c2nc(CN3CCC(C(N)=O)CC3)c(C)o2)cc1 | 12.72
CC(C)N1CCc2onc(Cn3cccn3)c2C1 | -7.292
CC(C)Oc1ccc(CNC(=O)C2CCS(=O)(=O)C2)cn1 (configuration not stated) | 23.43
CC(=O)c1cccc(NC(=O)CN2CCCCC2C)c1 (configuration not stated) | -9.973
O=C(c1ccncc1)N1CCC2(CC1)CCN(C(=O)c1cccnc1)C2 | 102.3
Cc1ccsc1CN(c1nc(CCN)nc2ccccc12)C1CC1 | -10.53
CCNC(=O)Nc1cccc(F)c1C(=O)NC1CCCC1 | 2.869
O=C(Cc1ccccc1F)NCC1CCN(CCc2ccccc2)C1 (configuration not stated) | -7.846
COc1ccc(F)cc1C(=O)N1C[C@H]2CC[C@@H]1CN(c1ncccn1)C2 | 11.2
CCn1nc2c(cc1=O)CN(Cc1nc(-c3ccoc3)no1)CC2 | -3.016
Cc1nc(CNc2ncc(Br)cn2)n[nH]1 | -4.306
CN1CCC(N[C@@H]2CO[C@H](CNC(=O)Nc3ccccc3)[C@H]2O)CC1 | -15.1
Cc1nc(COCC2CN(C(=O)N(C)C)Cc3nccn3C2)cs1.O=C(O)C(F)(F)F (configuration not stated) | 91.86
CN(C)C(=O)CN1C(=O)CCC12CCN(Cc1ccsc1)CC2.O=C(O)C(F)(F)F | 105.6
CCN(C)C[C@@H]1CN(C(=O)c2cc(-c3ccc(F)cc3)n[nH]2)C[C@@H]1CO | 95.72
CCc1nc(C2CCCN2C(=O)CCc2ccc3c(c2)OCO3)no1 (configuration not stated) | -10.43
O=C(Nc1cccnc1)c1ccc(-n2cncn2)nn1 | 4.763
O=C(c1cnccn1)N1CCc2onc(CN3CCCC3)c2C1 | 10.5
Cc1n[nH]c(C)c1NC(=O)CN1CCn2c(nnc2C(C)C)C1 | -1.446
CCN1CC[C@@]2(C(=O)N(C)C)CCN(S(=O)(=O)c3ccccc3)CC[C@@H]12.O=C(O)C(F)(F)F | 1.516
CCc1ncc(-c2cn(CCSc3ncn[nH]3)nn2)cn1 | -12.01
CS(=O)(=O)Cc1noc(CN(Cc2ccco2)c2ccccc2)n1 | -3.718

Compound | Percent Effect [%]
Cc1nnc2n1CCN(Cc1csc(-c3ccsc3)n1)C2 | 121.4
COc1cccc(C)c1C(=O)N1CCc2ncnc(NCCO)c2CC1 | -30.82
Cc1cccnc1CN(C)C(C(=O)O)c1ccc(C(C)(C)C#N)cc1 (configuration not stated) | -18.01
Cc1nc(-c2ccc(CC(=O)N3CCN(C(=O)C4CC4)CC3)cc2)cs1 | 16.03
O=C(NC1CC1)c1cc(Cl)ccc1-n1cnnn1 | 2.892
CN1C(=O)C(c2ccccc2)CC12CCN(CCN1CCCC1=O)CC2 (configuration not stated) | -2.19
COc1c(CNCc2ccc(CN3CCOCC3)cc2)c(C)nn1C | -11.29
CCNc1ncc(C(=O)N2Cc3nc(C)[nH]c(=O)c3C2)cn1 | 110.8
CCN1CCN(c2ccc(F)cc2C(C)NCc2nc(C)no2)CC1 (configuration not stated) | 5.378
CN(Cc1ccccc1)CC1CC2(CO1)CN(Cc1nccs1)C2 (configuration not stated) | 11.68
CC(Cn1cncn1)Nc1ccc(-c2nccn2C)nn1 (configuration not stated) | -4.731
COCCNC(=O)NCc1ccc(OC(C)C)c(F)c1 | 2.22
Cc1ncc(S(=O)(=O)Nc2ccnn2C2CCCCC2)[nH]1 | -19.02
Cc1cc(CNc2cncc(C(=O)N(C)C)n2)c2[nH]c(C)c(C)c2c1 | 5.027
CCOCc1nnc(NCc2ccsc2)o1 | -11.46
O=C(NCC1COCc2c(-c3cccnc3)nnn2C1)c1cccs1.O=C(O)C(F)(F)F (configuration not stated) | -12.79
COc1coc(CN2CCCC3(CCC(=O)N(CC4CC4)C3)C2)cc1=O (configuration not stated) | -7.938
CCCNC(=O)COc1cc(C)c2c(C)nn(-c3ccc(C)cc3)c2n1 | 109.7
NC(=O)c1cnc(NC2CC2)nc1CCNC(=O)Cc1ccccc1 | 131.4
Cc1ccc(-c2ncc(CNc3cnccc3CO)s2)cc1 | -6.325
Cc1nccn1C1CCCN(C(=O)c2cccc(Cn3ccnc3)c2)C1 (configuration not stated) | 99.35
Cc1noc(C)c1CCC(=O)N1CCN(CCn2cccn2)CC1 | -16.11
O=C(c1ccsc1)N1CCC(c2nnc(C3CC3)o2)CC1 | 116.7
COC[C@@]12CCC[C@@H]1CN(C(=O)COc1ccccc1OC)C2 | 104.3
Cc1cnn(CC2CCCCN2C(=O)c2sccc2C#N)c1 (configuration not stated) | -11.17
O=C(NCCCN1CCN(c2ncccn2)CC1)NCC1CCOC1 (configuration not stated) | 1.135
